This is a sample that favours compounds with a hit; in the whole collection about 17% have one here.
DT40 TDP1 CPT – DT40-hTDP1 cell growth loss with CPT; chicken DT40 Tdp1-/-;hTDP1 cells + 20 nM CPT, ATP luminescence, 48 h; Potency, µM (doses to about 46.2 µM), most hits filed as inhibitors; 420,000 compounds, 12% hits; also: nearly all actives have a fitted effect of over 55% in size
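Chicken DT40 Tdp1-/- cells stably complemented with human TDP1 were seeded at 400 cells/well in medium containing 20 nM camptothecin, exposed to pin-transferred compounds, and grown at 37 °C for at least 48 hr. Viability was read as ATP luminescence.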
HepG2 tox – counter-screen for TGF-b inhibitors: cytotoxicity in HepG2 cells. Potency, µM (top dose mostly 46.1 µM), hits mostly cytotoxic. 410,000 compounds, 0.76% hits. AID 588856. HepG2 CAGA-GFP viability, ATP luminescence, 18 h
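CellTiter-Glo luminescence gave cytotoxicity after 18 hours at 37 degrees C. The cells were HepG2 CAGA-GFP in 1% FBS DMEM, stimulated with 500 pg/mL TGF-beta after compound addition. %Activity was normalised to no-cell wells (complete cell-killing) and DMSO (no toxicity), and curves were fitted and classified.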
S2 tox – viability counter-screen for ATXN expression inhibitors; S2 cells (HEK-293 line with an ATXN2-luciferase reporter) viability, CellTiter-Fluor protease fluorescence, 24 h; Potency, µM (titrated, usually from 56.7 µM), actives largely listed as cytotoxic; 400,000 compounds, 0.49% hits; also: nearly all actives have a fitted effect of over 40% in size
DT40 TDP1 no CPT – qHTS for Inhibitors of human tyrosyl-DNA phosphodiesterase 1 (TDP1): qHTS in cells in absence of CPT; DT40 Tdp1-/- hTDP1 cells, no CPT, ATP luminescence, 48 h; Potency, µM (titrated, usually from 46.2 µM), most hits filed as inhibitors; 420,000 compounds, 15% hits; also: nearly all actives have a fitted effect of over 55% in size
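Stably hTDP1-transfected Tdp1-null chicken DT40 cells were treated with library compounds minus camptothecin and grown for at least 48 hr at 37 °C, after which cellular ATP was quantified by luminescence.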
TGFb SMAD3 inh – inhibitors of TGF-b signaling | HepG2 CAGA-GFP TGF-b/SMAD3 reporter, GFP fluorescence, 18 h; TGF-beta stimulated, 500 pg/mL final | Potency, µM (doses to about 46.1 µM), hits mostly inhibitors | 410,000 compounds, 1.2% hits | AID 588855; also: nearly all actives have a fitted effect of over 65% in size
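Smad-responsive CAGA-GFP expression was quantified in HEPG2 cells exposed to compounds and 500 pg/mL final TGF-beta for 18 h at 37 degrees C; unstimulated wells defined full inhibition.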
ATXN2 expr inh – ATXN2 expression inhibition. HEK-293 ATXN2-luciferase reporter, luminescence, 24 h. Potency, µM (titrated, usually from 57 µM), most hits filed as inhibitors. 360,000 compounds, 0.72% hits; also: nearly all actives have a fitted effect of over 55% in size
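qHTS (up to 57 uM final) was run with 24 h compound exposure of reporter cells at 37 °C. Each well was multiplexed: SteadyGlo luminescence measured ATXN2-luciferase expression after a fluorogenic Gly-Phe-AFC viability readout (25 uM final).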
Each line names hits and unclear results; the compound was inactive in the other large screens. Calls follow the shape of the dose curve; as a rule, active = well fitted curve in the direction sought with a large enough effect; inconclusive = small, poorly fitted or top-dose-only effect, or another doubt; inactive = no such curve, though single readings can be large; an effect the other way counts as inactive or inconclusive.

COc1ccc(C2C=C(c3ccc(Br)cc3)Nc3nnnn32)c(OC)c1 (configuration not stated)	DT40 TDP1 no CPT 23µM (no result: S2 tox, ATXN2 expr inh)
COc1cccc(OCCOCC(O)CN2CCN(Cc3ccc(Cl)cc3)CC2)c1 (configuration not stated)	DT40 TDP1 no CPT inconclusive, TGFb SMAD3 inh inconclusive
Cc1cc(OCC(=O)OCC(=O)NCCN2C(=O)CSC2=O)ccc1Cl	none
CCCC(=O)N1CCCC(c2nc(-c3cccs3)no2)C1 (configuration not stated)	DT40 TDP1 CPT inconclusive, DT40 TDP1 no CPT 25.9µM
CCOC(=O)c1c(-c2ccc(C)cc2)csc1NC(=O)c1cc(=O)c2cc(C)ccc2o1	none (no result: S2 tox, TGFb SMAD3 inh, ATXN2 expr inh)
O=C(c1ccc(S(=O)(=O)N2CCc3ccccc3C2)cc1)N1CCCCC1	DT40 TDP1 CPT inconclusive, DT40 TDP1 no CPT 26µM (no result: ATXN2 expr inh)
CCC1CN(C(=O)N2CCC(C(=O)NCc3ccc(OC)cc3OC)CC2)c2cc(C)ccc2O1 (configuration not stated)	DT40 TDP1 CPT inconclusive, DT40 TDP1 no CPT 18µM, TGFb SMAD3 inh inconclusive (no result: S2 tox, ATXN2 expr inh)
Cc1ccc2[nH]c3c(c2c1)CN(C(=O)CN1CCCc2ccccc21)CC3	DT40 TDP1 CPT 23µM, DT40 TDP1 no CPT inconclusive
CCC(NC(=O)c1cc(COc2ccc(OC)cc2Cl)on1)c1ccncc1 (configuration not stated)	DT40 TDP1 CPT inconclusive, DT40 TDP1 no CPT 12µM
CC(=O)c1ccc(CC2SC(N)=NC2=O)cc1 (configuration not stated)	none (no result: ATXN2 expr inh)
NC(=O)CSc1nc(-c2ccccc2Cl)ns1	none
Cc1cc(-c2ccc(C)c(S(=O)(=O)N3CCC(C)CC3)c2)on1	DT40 TDP1 CPT inconclusive, DT40 TDP1 no CPT inconclusive, TGFb SMAD3 inh inconclusive (no result: S2 tox, ATXN2 expr inh)
CC(C)(C)OC(=O)Nc1ccccc1-n1nnnc1C(C(=O)c1ccc(F)cc1)N1CCOCC1 (configuration not stated)	none (no result: HepG2 tox, S2 tox, TGFb SMAD3 inh, ATXN2 expr inh)
c1csc(CCNc2ncnc3sc4c(c23)CCC4)c1	DT40 TDP1 CPT 3.7µM, S2 tox inconclusive, DT40 TDP1 no CPT 8.2µM, TGFb SMAD3 inh inconclusive, ATXN2 expr inh inconclusive
Fc1ccc(-c2noc3ncnc(NCC4CCN(Cc5ccc(Cl)cc5)CC4)c23)cc1	DT40 TDP1 CPT inconclusive, S2 tox inconclusive, DT40 TDP1 no CPT 13µM, TGFb SMAD3 inh inconclusive, ATXN2 expr inh inconclusive
CCCCOC(=O)c1ccc(-c2ccc(/C=N/NC(=S)NCC)o2)cc1	DT40 TDP1 CPT 5.8µM, DT40 TDP1 no CPT 7.3µM
COc1ccc(-c2cc3nc(C)cc(N4CCN(C(=O)c5cccnc5)CC4)n3n2)cc1	DT40 TDP1 CPT inconclusive, DT40 TDP1 no CPT 23µM
[N-]=[N+]=CC(=O)CNC(=O)[C@@H](Cc1ccccc1)N1C(=O)c2ccccc2C1=O	none (no result: S2 tox)
CCN(CC)C(=O)c1[nH]cnc1C(=O)NCCCCCNC(=O)OC(C)(C)C	none
N=C(SC1CC(=O)N(c2ccc(F)cc2)C1=O)N1N=C(c2ccccc2)CC1c1ccccc1 (configuration not stated)	DT40 TDP1 CPT 16.4µM, DT40 TDP1 no CPT inconclusive
Nc1cc(S(=O)(=O)N2CCCCC2)ccc1Oc1ccc(Cl)cc1	DT40 TDP1 CPT inconclusive, DT40 TDP1 no CPT 8.2µM, TGFb SMAD3 inh inconclusive (no result: ATXN2 expr inh)
CCOc1ccccc1CNC(=O)C1CCN(c2nc3ccccc3o2)CC1	DT40 TDP1 CPT 18µM, DT40 TDP1 no CPT inconclusive
O=[N+]([O-])c1ccc(Cl)c(-c2ccc(/C=N/n3cnnc3)o2)c1	none
O=C(CSc1nnc(-c2ccccc2)o1)OCc1ccccc1	none
COc1ccc(C(=O)O/N=C2\C(=O)N(C)c3ccccc32)cc1	DT40 TDP1 CPT 7.3µM, DT40 TDP1 no CPT 5.8µM (no result: ATXN2 expr inh)
Cc1ccc(C)c(Cn2c(CN(C)Cc3ccccc3)nc3c2c(=O)n(C)c(=O)n3C)c1	DT40 TDP1 CPT 18µM, S2 tox inconclusive, DT40 TDP1 no CPT 15µM, TGFb SMAD3 inh inconclusive, ATXN2 expr inh inconclusive
O=c1c2sc3ccccc3c2n(Cc2cccc(Cl)c2)c(=O)n1Cc1ccco1	DT40 TDP1 CPT 20.6µM, DT40 TDP1 no CPT 23.1µM
CCOc1ccc(CCNC(=O)c2ccc3nc(CC)c(CC)nc3c2)cc1	DT40 TDP1 CPT inconclusive, DT40 TDP1 no CPT inconclusive, TGFb SMAD3 inh inconclusive
Cc1cccc(NC(=O)CNC(=O)COc2ccc(C(=O)c3ccc(F)cc3)cc2)c1C	DT40 TDP1 CPT 18µM, S2 tox inconclusive, DT40 TDP1 no CPT 10µM
Cn1cc([N+](=O)[O-])c(C(=O)Nc2ccc(C3CCCCC3)cc2)n1	DT40 TDP1 CPT inconclusive, S2 tox inconclusive, TGFb SMAD3 inh inconclusive
CCC(=O)Nc1cccc(NC(=S)NC(=O)c2ccc(Cl)cc2Cl)c1	DT40 TDP1 CPT inconclusive, DT40 TDP1 no CPT inconclusive
CCOC(=O)C1=C(C(=O)OCC)N(CC)CCC1=O	none
CNc1nc(-c2ccc3c(c2)CCN3S(=O)(=O)c2ccccc2)c(C)s1	DT40 TDP1 CPT inconclusive, DT40 TDP1 no CPT inconclusive
CC(C)C1C(=O)N(Cc2cn(CC3CCCCC3)nn2)CCS(=O)(=O)N1Cc1ccc(-c2ccc(F)nc2)cc1 (configuration not stated)	DT40 TDP1 CPT inconclusive, S2 tox inconclusive, DT40 TDP1 no CPT 13µM, TGFb SMAD3 inh inconclusive, ATXN2 expr inh inconclusive
Cc1ccc(C(=O)NCC(c2ccco2)N2CCc3ccccc3C2)cc1C (configuration not stated)	DT40 TDP1 CPT 18µM, DT40 TDP1 no CPT 21µM
C[C@H](CO)N1C[C@H](C)[C@@H](CN(C)C(=O)c2ccc(F)cc2)Oc2cc(Br)ccc2S1(=O)=O	DT40 TDP1 CPT 26µM, DT40 TDP1 no CPT 13µM
CC(C)(C)OC(=O)[C@H](Cc1ccccc1)NC(=O)c1ncn2c1c(=O)[nH]c1ccc(Br)cc12	DT40 TDP1 CPT 4.6µM, DT40 TDP1 no CPT 3.3µM
CCN(CC)CCOC(=O)c1ccc(N/C=C(/C#N)c2nc(-c3ccc(OC)cc3)cs2)cc1	DT40 TDP1 CPT 4.1µM, DT40 TDP1 no CPT 4.6µM, TGFb SMAD3 inh inconclusive
CC(C)Oc1ccc(F)cc1-c1cc(C(=O)NCc2ccc(F)cc2)[nH]n1	DT40 TDP1 CPT 26µM, DT40 TDP1 no CPT inconclusive, TGFb SMAD3 inh inconclusive
COc1cc(OC)c(N(C)S(=O)(=O)c2cccc(C(=O)OCC(=O)N3CCOCC3)c2)cc1Cl	DT40 TDP1 CPT inconclusive, S2 tox inconclusive, DT40 TDP1 no CPT inconclusive
CC1(C)OC(=O)C2=C(C[C@@H](CCOCc3ccccc3)O[C@@H]2c2ccc(F)cc2)O1	DT40 TDP1 CPT inconclusive, DT40 TDP1 no CPT inconclusive (no result: HepG2 tox, TGFb SMAD3 inh)
O=C(CSc1nc(-c2cccs2)cc(C(F)(F)F)n1)Nc1cc(OCC(F)(F)F)cc([N+](=O)[O-])c1	DT40 TDP1 CPT inconclusive, S2 tox 15.8µM, DT40 TDP1 no CPT 18.4µM, ATXN2 expr inh inconclusive
Cc1ccc(-c2cc(C(F)F)nc(S(C)(=O)=O)n2)cc1	DT40 TDP1 CPT 0.92µM, S2 tox inconclusive, DT40 TDP1 no CPT 1.3µM, TGFb SMAD3 inh inconclusive, ATXN2 expr inh inconclusive
